Measured values published in PubChem BioAssay.
The source made the active and inactive calls.

Tests used:
[1] = test system: Human papillomavirus type 1a protein E7 (residues 44-93); assay: HPV1a E7 fragment binders on microarrays, primary screen, biochemical, small-molecule microarray, residues 44-93, 635 nm fluorescence (AID 1108); conditions: small-molecule microarray binding, fluorescence 635 nm; higher = more signal;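 further: E7 fragment applied at 1 µg/mL in TBST for 1 h at 4 C; score combines spot fluorescence with its signal to noise ratio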
[2] = modulators of HCV replicon luciferase signal, primary screen, HCV replication inhibitor project, Huh7 cells, luciferase reporter (AID 1109); conditions: 48 h, higher = more signal;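 further: huh7 hepatoma cells harbouring a luciferase neomycin HCV replicon reporter; luciferase luminescence as measure of HCV replicon replication; test concentration not given here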
[3] = molecular target: Left-right determination factor 2 (Homo sapiens) (UniProt O00292); assay: LEFTY2 binders on small-molecule microarrays, primary screen, biochemical, small-molecule microarray, 635 nm fluorescence scan (AID 1110); conditions: LEFTY2 binding, higher = more signal
Left-right determination factor 2 (Homo sapiens), sequence (O00292 whole entry, looked up): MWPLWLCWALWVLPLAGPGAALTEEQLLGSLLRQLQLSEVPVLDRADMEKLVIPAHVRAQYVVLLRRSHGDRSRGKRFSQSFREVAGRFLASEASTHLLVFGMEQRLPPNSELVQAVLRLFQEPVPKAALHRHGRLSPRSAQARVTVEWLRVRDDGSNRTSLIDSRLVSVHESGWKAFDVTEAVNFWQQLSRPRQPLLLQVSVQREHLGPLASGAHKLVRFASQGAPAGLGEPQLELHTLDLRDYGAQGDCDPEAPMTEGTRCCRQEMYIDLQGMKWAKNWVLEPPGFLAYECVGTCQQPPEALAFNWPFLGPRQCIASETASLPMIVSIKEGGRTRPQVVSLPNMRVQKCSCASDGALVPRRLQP

[4] = molecular target: Calmodulin-1 (Homo sapiens) (UniProt P0DP23); assay: CALM1 binders on microarrays, EGTA buffer, profiling panel, biochemical, small-molecule microarray, Cy5-labelled CALM1 (AID 1111); conditions: Cy5-CALM1 binding fluorescence, higher = more signal;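 further: labelled calmodulin applied in Tris saline Tween buffer holding calcium plus EGTA and DTT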
[5] = molecular target: Calmodulin-1 (Homo sapiens) (UniProt P0DP23); assay: calcium-bound CALM1 binders on microarrays, profiling panel, artefact control for SMM control-protein annotation, biochemical, small-molecule microarray, Cy5-labelled CALM1, plus calcium (AID 1112); conditions: Cy5-CALM1 binding fluorescence, higher = more signal;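 further: score merges spot fluorescence with signal to noise from triplicate slides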
[6] = small-molecule microarray binders of probe aWnt5a, primary screen, biochemical, biotinylated probe, 635/667 nm fluorescence (AID 1113); conditions: higher = more signal;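 further: score merges 667 nm fluorescence intensity with signal-to-noise per printed feature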
[7] = small-molecule microarray binders of probe aShh, primary screen, biochemical, biotinylated probe, 635/667 nm fluorescence (AID 1114); conditions: higher = more signal;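 further: probe is biotin-labelled aShh protein from a stem cell growth factor screen; measures binding of labelled protein to compounds printed on the slide; score merges feature fluorescence at 667 nm with signal-to-noise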
[8] = small-molecule microarray binders of probe aNog, primary screen, biochemical, biotinylated probe, 635/667 nm fluorescence (AID 1115); conditions: higher = more signal;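 further: probe is biotinylated aNog protein used at 0.15 µg/mL for 1 h at 4 C; z-score combines 667 nm fluorescence of each spot with its signal to noise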
[9] = molecular target: Torsin-1A-interacting protein 1 (Homo sapiens) (UniProt Q5JTV8); assay: LAP1 binders from COS7 cell lysate, primary screen, small-molecule microarray, 635/667 nm fluorescence (AID 1116); conditions: COS7-hLAP1 lysate binding, 635 nm fluorescence, higher = more signal
Torsin-1A-interacting protein 1 (Homo sapiens), sequence (Q5JTV8 whole entry, looked up): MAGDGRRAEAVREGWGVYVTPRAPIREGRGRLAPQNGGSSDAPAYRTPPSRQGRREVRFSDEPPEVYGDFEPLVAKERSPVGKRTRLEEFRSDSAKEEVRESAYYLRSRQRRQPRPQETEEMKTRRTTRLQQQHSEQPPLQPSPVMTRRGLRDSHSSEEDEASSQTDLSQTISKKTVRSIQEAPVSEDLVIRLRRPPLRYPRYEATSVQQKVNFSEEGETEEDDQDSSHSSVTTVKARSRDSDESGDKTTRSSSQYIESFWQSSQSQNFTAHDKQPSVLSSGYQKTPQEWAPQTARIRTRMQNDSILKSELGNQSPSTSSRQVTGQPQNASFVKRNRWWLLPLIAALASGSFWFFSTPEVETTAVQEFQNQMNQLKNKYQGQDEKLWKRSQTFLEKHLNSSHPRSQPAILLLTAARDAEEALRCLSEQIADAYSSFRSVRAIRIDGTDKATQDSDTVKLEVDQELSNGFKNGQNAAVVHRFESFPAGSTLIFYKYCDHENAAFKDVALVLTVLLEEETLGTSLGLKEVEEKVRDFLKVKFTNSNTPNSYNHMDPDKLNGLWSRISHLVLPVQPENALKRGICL

[10] = molecular target: Alpha-bungarotoxin (Bungarus multicinctus) (UniProt P60615); assay: alpha-bungarotoxin binders on microarray, profiling panel, artefact control for SMM control protein annotation, biochemical, small-molecule microarray, Alexa647 label, 635/667 nm fluorescence (AID 1117); conditions: alpha-BTX-A647 binding fluorescence, higher = more signal
Alpha-bungarotoxin (Bungarus multicinctus), sequence (P60615 whole entry, looked up): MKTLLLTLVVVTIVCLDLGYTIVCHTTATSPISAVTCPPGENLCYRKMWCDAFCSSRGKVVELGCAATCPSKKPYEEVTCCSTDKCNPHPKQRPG

Albumin (Bos taurus) = Albumin (Bos taurus) (UniProt P02769); assay: bovine serum albumin binders on microarray, profiling panel, artefact control for SMM control protein annotation, biochemical, small-molecule microarray, Alexa647 label, 635/667 nm fluorescence (AID 1118); conditions: BSA-A647 binding, fluorescence 635 nm, higher = more signal;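 further: score merges 667 nm emission intensity and signal-to-noise per printed compound spot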
Albumin (Bos taurus), sequence (P02769 whole entry, looked up): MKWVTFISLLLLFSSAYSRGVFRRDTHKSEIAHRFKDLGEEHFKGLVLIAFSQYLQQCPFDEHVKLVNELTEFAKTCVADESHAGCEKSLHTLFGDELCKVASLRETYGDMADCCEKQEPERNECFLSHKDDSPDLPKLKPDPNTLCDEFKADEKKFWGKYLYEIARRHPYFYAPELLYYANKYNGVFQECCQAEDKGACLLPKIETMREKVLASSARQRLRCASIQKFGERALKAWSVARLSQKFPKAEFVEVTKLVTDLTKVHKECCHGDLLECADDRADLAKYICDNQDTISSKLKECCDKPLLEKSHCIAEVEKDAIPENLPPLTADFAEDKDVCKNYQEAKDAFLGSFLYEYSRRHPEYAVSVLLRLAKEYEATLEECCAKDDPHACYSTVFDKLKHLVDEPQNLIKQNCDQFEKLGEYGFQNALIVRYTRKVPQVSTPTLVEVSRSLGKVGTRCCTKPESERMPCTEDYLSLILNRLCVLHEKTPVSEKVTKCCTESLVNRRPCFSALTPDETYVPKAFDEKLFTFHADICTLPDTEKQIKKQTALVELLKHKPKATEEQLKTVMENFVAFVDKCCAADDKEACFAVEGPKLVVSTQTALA

[11] = small-molecule microarray binders of probe aXIP, primary screen, biochemical, NeuroSMM set, 635/667 nm fluorescence (AID 1119); conditions: higher = more signal, called active from +8 up or from −8 down;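 further: probe is the protein aXip251-270 applied at 1 µg/mL to compound-printed slides; binding of probe to printed compounds measured as 667 nm fluorescence plus signal to noise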
[12] = small-molecule binders of probe aNOTCH3, primary screen, biochemical, small-molecule microarray, 635/667 nm fluorescence (AID 1120); conditions: higher = more signal;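 further: probe is a biotin-tagged antibody raised against NOTCH3 rather than NOTCH3 protein; score merges spot fluorescence near 667 nm with spot signal to noise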
[13] = small-molecule binders of probe aNOTCH2, primary screen, biochemical, small-molecule microarray, 635/667 nm fluorescence (AID 1121); conditions: higher = more signal;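 further: score merges feature fluorescence read at 667 nm with its signal to noise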
[14] = molecular target: Carbonic anhydrase 2 (Homo sapiens) (UniProt P00918); assay: CAII small-molecule binders, profiling panel, biochemical, small-molecule microarray, Alexa647-labelled CAII (AID 1122); conditions: CAII-A647 binding fluorescence, higher = more signal
[15] = COS7 lysate on small-molecule microarray, probe aHis, 635 nm (AID 1123); conditions: COS7 cell lysate, fluorescence, higher = more signal;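 further: z-score combines 667nm fluorescence intensity with signal-to-noise per printed compound spot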
[16] = compound binding in COS7 lysate, probe aLAP1, primary screen, cell lysate, small-molecule microarray (AID 1124); conditions: probe aLAP1, fluorescence, higher = more signal;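 further: lysate comes from COS7 cells expressing LAP1 and is applied at 0.3 µg/mL; score merges spot fluorescence near 667 nm with signal-to-noise over triplicate slides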
Sam68 (KHDRBS1) = assay: Sam68 small-molecule binders, primary screen, biochemical, small-molecule microarray, 635 nm fluorescence (AID 1125); conditions: small-molecule microarray binding, higher = more signal;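 further: score merges 667 nm channel intensity with signal to noise over triplicate slides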
[17] = test system: Chordin-like protein 2 (CHRDL2); assay: CHRDL2 small-molecule binders, primary screen, biochemical, small-molecule microarray, 635 nm fluorescence (AID 1126); conditions: small-molecule microarray binding, fluorescence 635 nm; higher = more signal;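 further: printed compound slides probed with Chrdl2 protein at 4 µg/mL for 1 h at 4 C; score merges 667 nm emission intensity with signal to noise over three replicate slides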
[18] = molecular target: Concanavalin-A (Canavalia ensiformis) (UniProt P02866); assay: ConA small-molecule binders, primary screen, artefact control for SMM control protein annotation, biochemical, small-molecule microarray, Alexa647 label, 635 nm (AID 1127); conditions: ConA-A647 binding fluorescence, higher = more signal;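 further: z combines 667 nm emission intensity with signal-to-noise across three replicate slides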
Concanavalin-A (Canavalia ensiformis), sequence (P02866 whole entry, looked up): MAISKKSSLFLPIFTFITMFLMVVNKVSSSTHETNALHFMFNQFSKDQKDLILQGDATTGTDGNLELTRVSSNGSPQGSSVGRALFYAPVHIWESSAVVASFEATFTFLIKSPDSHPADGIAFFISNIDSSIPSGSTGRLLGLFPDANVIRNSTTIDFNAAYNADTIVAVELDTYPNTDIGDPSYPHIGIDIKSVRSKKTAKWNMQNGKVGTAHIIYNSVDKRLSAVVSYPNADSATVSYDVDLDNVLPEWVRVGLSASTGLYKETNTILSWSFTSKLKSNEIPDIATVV

| Structure (SMILES) | composite z-score [1] | z-score [2] | composite z-score [3] | composite z-score [4] | composite z-score [5] | composite z-score [6] | composite z-score [7] | composite z-score [8] | composite z-score [9] | composite z-score [10] | composite z-score (Albumin (Bos taurus)) | composite Z-score [11] | composite z-score [12] | composite z-score [13] | composite z-score [14] | composite z-score [15] | composite z-score [16] | composite z-score (Sam68 (KHDRBS1)) | composite z-score [17] | composite z-score [18] |
| --- | --- | --- | --- | --- | --- | --- | --- | --- | --- | --- | --- | --- | --- | --- | --- | --- | --- | --- | --- | --- |
| O=C(N1CCOCC1)[C@@]1(Cc2ccccc2)COC(c2ccc(OCCCO)cc2)=N1 | 1.44 | -1.95 | -0.571 | 1.16 | 0.83 | -0.0161 | -0.288 | -0.221 | 1.38 | 2.35 | 1 | -0.0252 (inactive) | 0.14 | 0.245 | 0.769 | 2.7 | 0.872 | 1.19 | -0.354 | 0.578 |
| CC(=O)NCCCC[C@@H]1NC(=O)[C@H]2C[C@@H](C(=O)NCCCCCCNC(=O)CS)[C@@H](c3cccc(OCCO)c3)N2C1=O | 1.05 | -0.199 | -0.0449 | 0.83 | 0.395 | 0.127 | 0.0444 | -0.0926 | 2.1 | 0.298 | -0.637 | 0.381 (inactive) | -0.0647 | -0.108 | 0.592 | 1.84 | 0.537 | 1.28 | 0.487 | 0.447 |
| C=CCOC(=O)[C@@H]1[C@H]2C(=O)O[C@H](c3ccccc3)[C@H](c3ccccc3)N2[C@H](c2ccc(OCCOC(=O)[C@H]3C[C@H]4C(=O)N5CCC[C@H]5C(=O)N4[C@H]3c3cccc(OCCO)c3)cc2)[C@@]12C(=O)Nc1ccc(I)cc12 | 0.195 | -0.898 | 1.19 | -0.0165 | 0.0231 | -0.0566 | 0.138 | 0.373 | 1.09 | 0.659 | -0.638 | 1.17 (inactive) | -0.0328 | -0.0228 | 0.219 | 0.942 | 0.448 | 1.3 | 1.02 | 1.17 |
